Experimental data as given in PubChem BioAssay (NCATS).
Values joined by “and” are separate entries in the source; they are usually repeats but may differ in a detail not shown here. Equal entries are not always repeated. Results filed as inconclusive are left out. Active and inactive are the calls of the source. The call rests on the fitted dose curve; in most records, active means well fitted cell-killing curve with a large enough effect; inconclusive means small, poorly fitted or top-dose-only effect; inactive means no such curve, though single readings can be large or run the other way.

assay: qHTS of pediatric cancer cell lines to identify multiple opportunities for drug repurposing: Confirmatory screen for BT-37 cells (AID 1347117); conditions: BT-37 pediatric cancer cells, viability; series mostly up to 45.9 µM; further: nearly all actives have a fitted effect of over 55% in size
Source text: Drug repurposing or repositioning has been offered as a strategy for drug development in oncology programs. This approach has special potential for childhood cancers and other rare or orphan diseases, where the expected return on new drug development has been a disincentive to pharmaceuticals.
In this project we exploit the poly-pharmacology of drugs to discover new indications via phenotypic screening of a panel of 19 well-characterized cell lines derived from solid tumors seen in children and adolescents. The goal is to identify approved drugs with previously unrecognized anticancer properties that has the potential to reveal new mechanisms and biological processes involved in carcinogenesis or drug resistance. We employed a titration-based paradigm (quantitative high-throughput screening or qHTS), where all compounds were tested at multiple concentrations for their effect on cell viability. Concentration-response curves (CRCs) were derived directly from the primary screen, and both potency and efficacy values were used to identify compounds with robust bioactivity profiles. We screened the NIH Chemical Genomics Center (NCGC) Pharmaceutical Collection (NPC) and Mechanism Interrogation Plate (MIPE) small molecule collections of approved and investigational compounds against these cell lines; and measured metabolically active cells after 48 hours of compound treatment as a proxy for cell viability.
Assay Submitter: Nathalia J. Martinez, National Center for Advancing Translational Sciences, National Institutes of Health, Rockville, MD, USA; email: natalia.martinez@nih.gov
[1] Shen, M et al. Quantitative high-throughput phenotypic screening of pediatric cancer cell lines identifies multiple opportunities for drug repurposing. Oncotarget 2017 Dec 19;9(4):4758-4772. PMID 29435139.
The cells were obtained from University of North Carolina (UNC), Pediatric Preclinical Testing Program (PPT), and Coriell Institute (CI).
qHTS cell viability assay:
Cells were assayed in growth media at a density of 500-1,000 cells/well. Five microliters of cells were dispensed into 1,536-well, white, solid-bottom, TC-treated plates (Greiner Bio One) using a multidrop dispenser and incubated at 37 degrees C, 5% CO2, under a humidified atmosphere for 5 hours. Twenty-three nanoliters of compounds and controls (neutral control DMSO or positive control bortezomib at final concentration of 2.3 µM) were subsequently transferred by Kalypsys pintool. For primary screens, the MIPE collection was tested at 11-point dilutions (final concentrations range from 0.78 nM to 46 µM) and the NPC collection at 8-point dilutions (final concentrations range from 0.59 nM to 46 µM). Compounds tested in follow-up screens were assayed at 11-point dilutions. Cells were incubated for 48 hours, followed by addition of 3 µL of CellTiter-Glo (Promega). After a 15 min incubation at room temperature, samples were analyzed for luminescence intensity using a ViewLux High-throughput CCD imager equipped with clear filters.
Potency means the concentration at half of the fitted maximal effect.

Compound | Potency
CO[C@H]1C=CC=C(C)C(=O)NC2=CC(=O)C(NCCN(C)C)=C(C[C@@H](C)C[C@H](OC)[C@@H](O)[C@@H](C)C=C(C)[C@@H]1OC(N)=O)C2=O | 1.17 µM (active)
COc1ccc(-c2coc3cc(O)cc(O)c3c2=O)cc1 | inactive
CN(C)C1CCN(C(=O)c2ccc(NC(=O)Nc3nc(N4CCOCC4)nc(N4CCOCC4)n3)cc2)CC1 | 0.147 µM (active)
CC(C)n1nc(-c2ccc3oc(N)nc3c2)c2c(N)ncnc21 | 0.0369 µM (active)
O=C(NCc1ccncc1)C12C[C@H]3C[C@@H](C1)CC(c1ccc(Cl)cc1)(C3)C2 | 20.8 µM (active)
CCc1ccc(OCc2ccccc2C(=O)Nc2ccc3nc(C)cc(N)c3c2)cc1 | 7.37 µM (active)
Cc1cc(OCCCc2c(C(=O)O)n(Cc3cccnc3)c3c(-c4c(COc5ccc(N6CCN([S+](C)(=O)[O-])CC6)cc5)nn(C)c4C)cccc23)cc(C)c1Cl | 18.5 µM (active)
CC(=NNC(=S)N1CCC1)c1ccccn1 | inactive
O=C1C(Cl)=C(NCCN2CCOCC2)C(=O)c2ncccc21 | 1.47 µM (active)
CCCCCCCCCCCC1=C(O)C(=O)C=C(O)C1=O | inactive
CNC1CCC(N(Cc2cccc(-c3ccncc3)c2)C(=O)c2sc3c(F)ccc(F)c3c2Cl)CC1 (stereo not drawn) | 20.8 µM (active)
CC1(C)CCC(CN2CCN(c3ccc(C(=O)NS(=O)(=O)c4ccc(NCC5CCOCC5)c([N+](=O)[O-])c4)c(Oc4cnc5[nH]ccc5c4)c3)CC2)=C(c2ccc(Cl)cc2)C1 | inactive
COc1cc2ncnc(Nc3ccc(F)c(Cl)c3)c2cc1OCCCN1CCOCC1 | 13.5 µM (active)
O=C(O)c1ccc(-c2c[nH]c3ncc(-c4ccccc4)cc23)cc1C1CCCC1 | inactive
CCOc1ccc(Nc2nc(-c3c(C)nc4ccccn34)cs2)cc1 | 0.293 µM (active)
CC1(C)CCC[C@@]2(C)[C@@H]1CC[C@@]1(C)OC(=O)C[C@H]21 | inactive
CC[C@]1(O)C[C@@H]2CN(CCc3c([nH]c4ccccc34)[C@@](C(=O)OC)(c3cc4c(cc3OC)N(C)[C@H]3[C@@](O)(C(=O)OC)[C@H](OC(C)=O)[C@]5(CC)C=CCN6CC[C@]43[C@@H]65)C2)C1 | 737 nM (active) and 1.17 µM (active)
CC1(C)O[C@H]2C[C@@H]3[C@H]4CCC5=CC(=O)C=C[C@]5(C)[C@@]4(F)[C@@H](O)C[C@]3(C)[C@]2(C(=O)CO)O1 | inactive
Cc1[nH]c(C=C2C(=O)Nc3ccc(S(=O)(=O)Cc4c(Cl)cccc4Cl)cc32)c(C)c1C(=O)N1CCC[C@H]1CN1CCCC1 | 18.5 µM (active)

Compound | Potency
C=C1C(=O)[C@@]23C(CC[C@@H]1[C@H]2O)[C@@]12CO[C@]3(O)[C@@H](O)[C@@H]1C(C)(C)CC[C@@H]2O (stereo partly drawn) | 18.5 µM (active)
CC1(C)S[C@H]2[C@H](NC(=O)[C@@H](N)c3ccc(O)cc3)C(=O)N2[C@@H]1C(=O)O | inactive
COc1ncc(-c2ccc3nccc(-c4ccnnc4)c3c2)cc1NS(=O)(=O)c1ccc(F)cc1F | 0.465 µM (active)
COc1cc(N2CCC(N3CCN(C)CC3)CC2)ccc1Nc1ncc(Cl)c(Nc2ccccc2S(=O)(=O)C(C)C)n1 | 14.7 µM (active)
O=C1NC(=O)C(=Cc2ccc3c(c2)OC(F)(F)O3)S1 | inactive
N[C@@]1(C(=O)O)CS(=O)(=O)[C@H]2[C@H](C(=O)O)[C@H]21 | 0.737 µM (active)
CC(=O)Nc1ccc([C@H](C)C(=O)Nc2ncc(C(C)C)s2)cc1 | 4.14 µM (active)
COc1ccc2c(Oc3ccc(NC(=O)c4c(C)n(CC(C)(C)O)n(-c5ccccc5)c4=O)cc3F)ccnc2c1 | inactive
O=c1[nH]cnc2c1ncn2[C@H]1CC[C@@H](CO)O1 | inactive
Nc1ncnc2c1ncn2[C@@H]1O[C@@H](CO)[C@H](O)[C@H]1O | inactive
CC[C@]1(O)C[C@@H]2CN(CCc3c([nH]c4ccccc34)[C@@](C(=O)OC)(c3cc4c(cc3OC)N(C=O)[C@@H]3C45CCN4CC=C[C@](CC)([C@H]45)[C@@H](OC(C)=O)[C@]3(O)C(=O)OC)C2)C1 (stereo partly drawn) | inactive
O=C1c2ccccc2-[n+]2ccc3c([nH]c4ccccc43)c21 | 1.04 µM (active)
CC=C(C)C(=O)O[C@H]1C(C)=C[C@]23C(=O)[C@@H](C=C(CO)[C@@H](O)[C@]12O)[C@H]1[C@@H](C[C@H]3C)C1(C)C | inactive
COc1cccc(-c2cc(=O)c3ccccc3o2)c1N | inactive
CC1(C)CCC2=C(O1)c1ccccc1C(=O)C2=O | 23.3 µM (active)
NS(=O)(=O)c1cccc2c1C(=O)c1cccc(O)c1C2=O | 0.737 µM (active)
O=C(O)CCC1CCC(c2cc(F)ccc2F)(S(=O)(=O)c2ccc(Cl)cc2)CC1 (stereo not drawn) | 16.5 µM (active)
NC1=N[C@@]2(c3cc(NC(=O)c4ccc(F)cn4)ccc3F)COC[C@@H]2CS1 | inactive
CC(=O)Oc1cc2c(s1)CCN(C(C(=O)C1CC1)c1ccccc1F)C2 (stereo not drawn) | inactive
